# From PubChem BioAssay
# TDP1 inh: blocks human tyrosyl-DNA phosphodiesterase 1; Potency, µM (doses to about 130 µM), for the others: top-dose activity change, negative = inhibition, most hits filed as inhibitors; 0.28% of 350,000 active; Q9NUW8; recombinant TDP1, AlphaScreen DNA substrate cleavage; also: % is scaled to controls: 0 for no effect and ±100 for the full control effect; nearly all actives have a fitted effect of over 40% in size
#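 Recombinant E. coli-expressed Tdp1 (1 nM) preincubated with compound 15 min at RT, then 5'-biotin/3'-phosphotyrosine-FITC DNA substrate (15 nM) added for 5 min. AlphaScreen beads (10 ug/ml) added, 10 min RT; tyrosine-FITC cleavage read as signal loss.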
# HP1b binding inh: blocks HP1-beta chromodomain binding to methylated histone tails | P83916 | AlphaScreen HP1-beta / biotin-H3K9me3 peptide binding | Potency, µM (doses to about 114 µM), without a hit: at the top dose activity change, negative = inhibition, most hits filed as inhibitors | 0.56% of 390,000 active | AID 540317; also: nearly all actives have a fitted effect of over 70% in size
#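 Compound inhibition of the preformed complex between 50 nM HP1-beta and 50 nM biotinylated H3K9me3 peptide was read by AlphaScreen. Buffer was PBS pH 7.4 with 0.01% Tween-20. Incubations ran 30 min at room temperature, with 10 ug/mL donor/acceptor beads.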
# BAZ2B block: BAZ2B (human) inhibition. Q9UIF8. AlphaScreen BAZ2B-H3K14Ac peptide displacement. Potency, µM (titrated, usually from 114 µM), without a hit: top-dose activity change, negative = inhibition, usual class: inhibitors. 4.4% of 360,000 active. AID 504333; also: % is scaled to controls: 0 for no effect and ±100 for the full control effect; nearly all actives have a fitted effect of over 60% in size
# Target sequence (Q9UIF8 whole entry, looked up): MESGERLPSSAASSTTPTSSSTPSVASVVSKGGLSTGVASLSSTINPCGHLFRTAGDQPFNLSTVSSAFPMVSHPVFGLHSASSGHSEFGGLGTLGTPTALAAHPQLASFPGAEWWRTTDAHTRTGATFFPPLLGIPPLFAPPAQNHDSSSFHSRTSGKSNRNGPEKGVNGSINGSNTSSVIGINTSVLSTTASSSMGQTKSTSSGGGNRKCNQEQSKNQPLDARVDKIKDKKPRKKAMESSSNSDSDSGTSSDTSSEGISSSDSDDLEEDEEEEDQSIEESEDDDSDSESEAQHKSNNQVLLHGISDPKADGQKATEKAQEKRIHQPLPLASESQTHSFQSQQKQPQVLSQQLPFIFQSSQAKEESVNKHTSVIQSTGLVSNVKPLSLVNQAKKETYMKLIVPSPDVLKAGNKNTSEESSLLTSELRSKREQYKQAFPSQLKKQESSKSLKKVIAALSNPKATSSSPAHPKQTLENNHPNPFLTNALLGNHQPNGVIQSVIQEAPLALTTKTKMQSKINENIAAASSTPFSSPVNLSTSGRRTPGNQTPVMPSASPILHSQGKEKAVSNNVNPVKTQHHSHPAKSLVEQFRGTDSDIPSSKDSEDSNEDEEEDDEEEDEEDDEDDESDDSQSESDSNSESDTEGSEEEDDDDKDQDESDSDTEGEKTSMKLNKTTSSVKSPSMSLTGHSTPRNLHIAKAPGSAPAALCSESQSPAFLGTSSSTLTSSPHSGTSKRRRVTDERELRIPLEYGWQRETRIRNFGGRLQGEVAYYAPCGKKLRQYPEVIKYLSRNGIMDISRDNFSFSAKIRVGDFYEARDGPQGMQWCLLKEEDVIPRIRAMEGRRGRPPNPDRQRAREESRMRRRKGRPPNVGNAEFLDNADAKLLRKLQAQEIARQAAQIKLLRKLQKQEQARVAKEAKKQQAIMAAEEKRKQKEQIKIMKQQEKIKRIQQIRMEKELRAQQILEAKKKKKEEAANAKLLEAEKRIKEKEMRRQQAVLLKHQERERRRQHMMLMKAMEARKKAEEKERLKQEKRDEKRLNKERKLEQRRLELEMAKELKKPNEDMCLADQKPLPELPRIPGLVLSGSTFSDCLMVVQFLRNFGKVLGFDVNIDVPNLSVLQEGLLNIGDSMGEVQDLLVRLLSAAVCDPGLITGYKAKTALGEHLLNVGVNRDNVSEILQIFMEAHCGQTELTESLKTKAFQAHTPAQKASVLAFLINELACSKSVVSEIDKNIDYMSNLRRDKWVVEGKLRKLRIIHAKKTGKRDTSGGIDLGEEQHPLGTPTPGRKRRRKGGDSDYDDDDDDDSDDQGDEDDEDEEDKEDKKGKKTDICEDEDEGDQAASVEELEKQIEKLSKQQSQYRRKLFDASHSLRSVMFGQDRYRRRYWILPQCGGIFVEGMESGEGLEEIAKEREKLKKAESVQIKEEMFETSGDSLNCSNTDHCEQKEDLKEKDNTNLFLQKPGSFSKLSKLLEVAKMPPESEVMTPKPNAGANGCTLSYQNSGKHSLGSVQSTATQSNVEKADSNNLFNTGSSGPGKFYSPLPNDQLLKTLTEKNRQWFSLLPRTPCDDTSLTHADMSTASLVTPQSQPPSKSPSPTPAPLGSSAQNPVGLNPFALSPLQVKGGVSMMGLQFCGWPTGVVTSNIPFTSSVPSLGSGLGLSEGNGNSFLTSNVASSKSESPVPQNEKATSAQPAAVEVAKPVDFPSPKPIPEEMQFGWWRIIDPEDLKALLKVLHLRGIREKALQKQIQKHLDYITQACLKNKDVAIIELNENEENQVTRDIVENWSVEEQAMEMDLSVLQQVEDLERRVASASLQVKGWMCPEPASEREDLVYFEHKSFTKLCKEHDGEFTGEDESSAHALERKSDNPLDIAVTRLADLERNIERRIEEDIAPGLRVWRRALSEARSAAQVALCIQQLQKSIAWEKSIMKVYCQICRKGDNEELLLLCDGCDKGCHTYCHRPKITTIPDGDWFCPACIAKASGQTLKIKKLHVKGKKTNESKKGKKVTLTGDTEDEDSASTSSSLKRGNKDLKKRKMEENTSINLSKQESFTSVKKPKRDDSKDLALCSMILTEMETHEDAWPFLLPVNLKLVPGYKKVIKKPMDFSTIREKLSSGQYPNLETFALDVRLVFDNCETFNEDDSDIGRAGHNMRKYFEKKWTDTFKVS
#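 Multi-concentration screen (max 110 uM) measuring displacement of acetylated histone H3 peptide from BAZ2B by AlphaScreen, using 50 nM protein, 50 nM peptide and 10 ug/mL streptavidin donor plus Ni-chelate acceptor beads.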
# JMJD2A Tudor: JMJD2A Tudor domain (human) inhibition; O75164; AlphaScreen JMJD2A-Tudor / H3K4me3 peptide binding; Potency, µM (top dose mostly 114 µM), for inactives: top-dose activity change, negative = inhibition, hits mostly inhibitors; 4.4% of 390,000 active; AID 504339; also: % is scaled to controls: 0 for no effect and ±100 for the full control effect; nearly all actives have a fitted effect of over 50% in size
# G9a block: blocks human histone lysine methyltransferase G9a | Q96KQ7 | G9a H3K9 monomethylation, AlphaScreen, 2 h | Potency, µM (titrated, usually from 102 µM), for inactives: at the highest dose activity, negative = inhibition, actives largely listed as inhibitors | 8.8% of 350,000 active; also: % is scaled to controls: 0 for no effect and ±100 for the full control effect; nearly all actives have a fitted effect of over 75% in size
#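 Methyltransferase reactions run at room temperature for 2 h (20 nM enzyme, 500 nM biotin-H3K9 peptide, 20 uM SAM) after a 15 min compound preincubation; product detected by AlphaScreen beads and anti-H3K9me1 antibody.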
# Sfp inh: inhibitors of Bacillus subtilis Sfp phosphopantetheinyl transferase; Biochemical Sfp PPTase activity, qHTS; Potency, µM, for inactives: largest response in the series, negative = inhibition, most hits filed as inhibitors; 3.5% of 310,000 active; AID 1490;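 also: the enzyme is Sfp with the accession as filed and its product quenches rhodamine fluorescence; 0% = enzyme reaction without inhibitor and -100% = no enzyme wells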
#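 With Hepes-Na pH 7.6 buffer containing 10 mM MgCl2, Sfp (15 nM) modified BHQ-2-YbbR (12.5 uM) using rhodamine-CoA (5 uM). Two reads 30 minutes apart at 525/598 nm yielded each well's rate.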
# Numbers without * were called inactive; u = inconclusive; x = not tested or not shown; [ ] = dose if it differs, or a comment. Only some compounds are listed: those with a hit (about 12% of all), similar ones and a draw of the others. Calls follow the shape of the dose curve; as a rule, active = well fitted curve in the direction sought with a large enough effect; inconclusive = small, poorly fitted or top-dose-only effect, or another doubt; inactive = no such curve, though single readings can be large; an effect the other way counts as inactive or inconclusive. Potency is read from the fitted curve at half-maximal effect.
SMILES,TDP1 inh,HP1b binding inh,BAZ2B block,JMJD2A Tudor,G9a block,Sfp inh
C=CCSC1=N/C(=C\C=C\c2ccco2)C(=O)S1,2.1%,39.8µM*,10µM*,44.7µM*,7.08µM*,56.2µM*
O=C(/C=C/c1ccco1)NC(=S)Nc1ccccc1N1CCOCC1,7.8%,-24.1%,u,u,u,-0.8%
Cc1nc([N+](=O)[O-])cn1CC(O)c1ccc(F)cc1 (configuration not stated),0.0%,-5.1%,2.6%,-5.9%,6.9%,22.9%
COc1cc(C(C)=O)ccc1OCc1nnc(-c2ccccc2Br)o1,x,53.7%,-5.6%,-4.9%,11.0%,4.1%
NNC(=S)NC1CCCCCCCCCCC1,8.7%,32.0%,31.6µM*,u,x,11.7%
Brc1ccc(OCCN2CCOCC2)cc1,3.7%,u,u,0.891µM*,28.2µM*,-13.9%
S=c1[nH]ncn1/N=C/c1cccc(Oc2ccccc2)c1,2.3%,u,-38.0%,44.7µM*,-122.8%,-20.0%
Cc1noc(C)c1-c1cccc(-c2nn3c(=O)cc(N4CCNCC4)nc3s2)c1,x,x,x,-25.9%,x,x
Cc1oc2ccc(O)cc2c1C(=O)c1ccc(F)cc1,x,24.7%,x,-19.3%,x,x
CC1(C)CC2(CCO1)OC(=O)CC2C(=O)Nc1ccc(Cl)cc1[N+](=O)[O-] (configuration not stated),0.0%,0.2%,0.5%,-6.2%,11.8%,12.4%
COc1ccccc1/C=C/C=N/n1c(-c2ccc(C)cc2)n[nH]c1=S,-8.2%,-19.0%,-27.6%,-31.2%,u,-19.2%
O=C(O)CCN1C(=O)/C(=C\c2ccncc2)SC1=S,3.5%,33.5%,-23.0%,-1.4%,56.2µM*,u
CN1CCN(C(c2ccc(C(F)(F)F)cc2)c2ccc3cccnc3c2O)CC1 (configuration not stated),-7.3%,u,39.8µM*,56.2µM*,7.94µM*,-2.4%
OC(C#CCN1CCOCC1)(c1ccccc1)C1CC1 (configuration not stated),0.0%,22.4%,u,-22.2%,44.7µM*,-7.8%
Nc1cccc(S(=O)(=O)O)c1,14.9%,x,x,x,x,x
C[C@@H]1C[C@@H]([C@@H](C)CC2CC(=O)NC(=O)C2)C(=O)[C@@H](C)C1,7.1%,x,x,x,19.6%[59 µM],15.1%
O=C(O)CCc1ccc(-c2ccc(Cl)cc2)n1Cc1ccco1,6.8%,6.3%,50.1µM*,u,u,-14.1%
COCc1cc(C)nc(OCC(=O)N/N=C/c2ccc(-c3cccc([N+](=O)[O-])c3)o2)c1C#N,5.8%,x,-35.6%,x,50.1µM*,-9.9%
O=S(=O)(c1ccc(C(F)(F)F)cc1)N1CCN(c2nc(-c3cccs3)nc3ccccc23)CC1,0.1%,63.6%,x,-11.6%,x,x
CC1=NN(c2ccccc2)C(=O)/C1=C\C=C\c1ccccc1,10.6%,10µM*,3.98µM*,10µM*,2.24µM*,-4.4%
CCOC(=O)C1=C(CSc2nc(CC)c(C)cc2C#N)OC(N)=C(C#N)C1c1ccc(OC)cc1 (configuration not stated),5.1%[56.1 µM],20.8%,-24.6%,31.6µM*,4.47µM*,7.94µM*
O=C(COC(=O)c1cccc(Br)c1)NCCC1=CCCCC1,5.3%,19.5%,x,-5.2%,2.7%,-14.5%
O=C(COC(=O)CNS(=O)(=O)c1ccc(Br)cc1Cl)Nc1ccc(N2CCOCC2)cc1,2.3%,-7.0%,-34.1%,-30.0%,u,x
